Results taken from PubChem BioAssay AID1159580 (chemical genetic matrix, 2015).
“And” between values parts separate entries of the source, which are not always exact repeats. Identical values can stand only once. The whole screen tested about 5,500 compounds, of which about 2,000 (36%) were called active. Another 18% or so got no clear call; they are omitted. Cut-off read from the data, not from the text of the source: active = normalized growth mostly below about 0.91 (no sharp cut-off); inconclusive = no clear call, values can overlap the other calls; inactive = mostly above about 0.92. The list shows a part of the results.

Experiment: chemical genetic growth profiling, strain panel (AID 1159580);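 note: tested at 20 µM; growth read once vehicle control cultures reached saturation at 30 °C; 1 = growth at the plate median or of vehicle wells; lower values mean less growth of the strain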
Conditions: S. cerevisiae deletion strains, growth OD

Measured: normalized growth

N[C@@H](Cc1ccc(N(CCCl)CCCl)cc1)C(=O)O
inactive: locus YAL013W, strain DEP1, stronger effect = lower value 0.988 | locus YAL021C, strain ccr4, stronger effect = lower value 0.985 | locus YAL026C, strain drs2, stronger effect = lower value 0.997 | locus YAL030W, strain snc1, stronger effect = lower value 0.991 | locus YBL061C, strain skt5, stronger effect = lower value 0.987 | locus YBR009C, strain hhf1, stronger effect = lower value 0.985 | locus YBR021W, strain FUR4, stronger effect = lower value 1.05 | locus YBR023C, strain chs3, stronger effect = lower value 0.978 | locus YBR171W, strain sec66, stronger effect = lower value 0.98 | locus YBR229C, strain ROT2, stronger effect = lower value 0.947 | locus YBR231C, strain swc5, stronger effect = lower value 0.994 | locus YBR279W, strain paf1, stronger effect = lower value 0.988 | locus YCL011C, strain gbp2, stronger effect = lower value 0.971 | locus YCL016C, strain dcc1, stronger effect = lower value 0.968 | locus YCL029C, strain bik1, stronger effect = lower value 0.972 | locus YCL061C, strain MRC1, stronger effect = lower value 0.972 | locus YCL069W, strain vba3, stronger effect = lower value 0.984 | locus YCR088W, strain abp1, stronger effect = lower value 0.986 | locus YDL005C, strain med2, stronger effect = lower value 0.995 | locus YDL035C, strain GPR1, stronger effect = lower value 0.986 | locus YDL040C, strain nat1, stronger effect = lower value 0.985 | locus YDL074C, strain BRE1, stronger effect = lower value 0.977 | locus YDL101C, strain DUN1, stronger effect = lower value 0.972 | locus YDL134C, strain PPH21, stronger effect = lower value 0.987 | locus YDL192W, strain arf1, stronger effect = lower value 0.973 | locus YDR001C, strain nth1, stronger effect = lower value 0.978 | locus YDR069C, strain doa4, stronger effect = lower value 0.996 | locus YDR101C, strain arx1, stronger effect = lower value 0.983 | locus YDR137W, strain rgp1, stronger effect = lower value 0.964 | locus YDR150W, strain NUM1, stronger effect = lower value 0.974 | locus YDR159W, strain sac3, stronger effect = lower value 1.01 | locus YDR162C, strain NBP2, stronger effect = lower value 0.974 | locus YDR195W, strain ref2 0.975 | locus YDR297W, strain sur2, stronger effect = lower value 0.998 | locus YDR318W, strain mcm21, stronger effect = lower value 0.984 | locus YDR334W, strain swr1, stronger effect = lower value 0.966 | locus YDR335W, strain msn5, stronger effect = lower value 0.995 | locus YDR388W, stronger effect = lower value 0.984 | locus YDR392W, strain spt3, stronger effect = lower value 0.879 | locus YDR502C, strain sam2, stronger effect = lower value 0.971 | locus YEL003W, strain gim4, stronger effect = lower value 0.996 | locus YEL037C, strain rad23, stronger effect = lower value 0.973 | locus YEL061C, strain CIN8 (second series), stronger effect = lower value 0.978 | locus YEL061C, strain CIN8, stronger effect = lower value 0.982 | locus YER015W, strain faa2, stronger effect = lower value 0.995 | locus YER016W, strain bim1, stronger effect = lower value 1 | locus YER110C, stronger effect = lower value 0.977 | locus YER111C, strain swi4, stronger effect = lower value 0.967 | locus YER155C, strain BEM2 (second series), stronger effect = lower value 0.991 | locus YER155C, strain BEM2, stronger effect = lower value 0.979 | locus YER167W, strain BCK2, stronger effect = lower value 0.982 | locus YFR010W, strain ubp6, stronger effect = lower value 0.985 | locus YGL078C, strain dbp3, stronger effect = lower value 0.986 | locus YGL086W, strain mad1, stronger effect = lower value 0.983 | locus YGL167C, strain pmr1, stronger effect = lower value 0.987 | locus YGL173C, strain kem1, stronger effect = lower value 0.994 | locus YGL227W, strain vid30, stronger effect = lower value 0.995 | locus YGL240W, strain doc1, stronger effect = lower value 1.02 | locus YGL248W, strain PDE1, stronger effect = lower value 0.972 | locus YGL253W, strain hxk2, stronger effect = lower value 0.982 | locus YGR078C, strain PAC10, stronger effect = lower value 0.986 | locus YGR135W, strain pre9, stronger effect = lower value 0.962 | locus YGR229C, strain SMI1, stronger effect = lower value 0.974 | locus YGR252W, strain gcn5, stronger effect = lower value 1.02 | locus YHR013C, strain ard1, stronger effect = lower value 0.932 | locus YHR027C, strain rpn1, stronger effect = lower value 0.983 | locus YHR030C, strain SLT2, stronger effect = lower value 0.989 and 1.02 | locus YHR079C, strain IRE1 (second series), stronger effect = lower value 0.982 | locus YHR079C, strain IRE1, stronger effect = lower value 1.03 | locus YHR094C, strain hxt1, stronger effect = lower value 0.971 | locus YHR129C, strain ARP1, stronger effect = lower value 0.998 | locus YHR142W, strain chs7, stronger effect = lower value 0.941 | locus YHR200W, strain rpn10, stronger effect = lower value 0.97 | locus YIL066C, strain RNR3, stronger effect = lower value 0.983 | locus YIL073C, strain SPO22, stronger effect = lower value 0.963 | locus YIL125W, strain kgd1, stronger effect = lower value 0.979 | locus YIR030C, strain dcg1, stronger effect = lower value 0.981 | locus YJL092W, strain hpr5, stronger effect = lower value 0.979 | locus YJL095W, strain BCK1 (second series), stronger effect = lower value 0.984 | locus YJL095W, strain BCK1, stronger effect = lower value 1 and 1.02 | locus YJL115W, strain asf1, stronger effect = lower value 0.981 | locus YJL129C, strain trk1, stronger effect = lower value 0.969 | locus YJL134W, strain LCB3, stronger effect = lower value 0.981 | locus YJL154C, strain vps35, stronger effect = lower value 0.978 | locus YJL164C, strain tpk1, stronger effect = lower value 0.949 | locus YJL166W, strain qcr8, stronger effect = lower value 0.952 | locus YJL168C, strain set2, stronger effect = lower value 0.981 | locus YJL187C, strain SWE1 (second series), stronger effect = lower value 0.98 | locus YJL187C, strain SWE1, stronger effect = lower value 0.984 | locus YJR043C, strain POL32, stronger effect = lower value 0.989 | locus YJR066W, strain TOR1, stronger effect = lower value 0.959
